# The source made the active and inactive calls. Rule for the calls: active = hit-call score of the fitted dose curve at least 0.9, where 1 is the maximum; inactive = score below 0.9.
# Read-out: Thrombomodulin, THBD (gene 7056)
# Assay: BSK_3C_Thrombomodulin: BioMAP Diversity Plus: 3C Assay for Thrombomodulin Biomarker Activity (AID 2283029)
# Conditions: primary human endothelial cells (HUVEC); actives raise or lower the signal
# Protocol: BSK_3C is a cell-based, multiplexed-readout assay that uses umbilical vein endothelium, a human vascular primary cell, with measurements taken at 24 hours after chemical dosing in a 96-well plate.BSK_3C_Thrombomodulin is an assay component measured in the BSK_3C assay. It measures Thrombomodulin antibody related to regulation of gene expression using ELISA technology.Data from the assay component BSK_3C_Thrombomodulin was analyzed into 1 assay endpoint. This assay endpoint, BSK_3C_Thrombomodulin, was analyzed with bidirectional fitting relative to DMSO as the negative control and baseline of activity. Using a type of binding reporter, gain or loss-of-signal activity can be used to understand changes in the signaling as they relate to the gene THBD. Furthermore, this assay endpoint can be referred to as a primary readout, because this assay has produced multiple assay endpoints where this one serves a signaling function. To generalize the intended target to other relatable targets, this assay endpoint is annotated to the gpcr intended target family, where the subfamily is rhodopsin-like receptor.
# The levels of cell surface (or secreted, indicated by the prefix "s") biomarker endpoints were measured by ELISA. Overt cytotoxicity to cells in confluent adherent cultures (all systems other than the BT system) was assessed by measuring total protein levels using sulforhodamine B (SRB) staining in parallel cultures at the time of biomarker measurements, indicated as SRB endpoints. For proliferation assays for adherent cell types, individual cell types are cultured at sub-confluence and relative cell numbers quantified by SRB staining at time points optimized for each system (48 h: 3C and CASM3C systems; 72 h: BT and HDF3CGF systems; 96 h: SAg system). SRB was performed by staining cells with 0.1% SRB after fixation with 10% TCA and reading wells at 560 nm.Viability and proliferation of PBMC (T cells) was quantified by Alamar Blue reduction for the SAg and BT systems. For PBMC viability (referred to as PBMC Cytotoxicity within the assay endpoint names), cells were plated (75,000/well in a 96-well plate) and then chemical samples added for 1 h before addition of activators, SEB and TSST-1 (20 ng/mL final concentration each). Cells were incubated for 90 h. Then, Alamar Blue (20 uL/well) (Invitrogen, Cat DAL1100) was added for 6 h, and the plates were read with a fluorescence microplate reader at 546/580 nm (excitation/emission). For PBMC proliferation, cells were plated and activated as above but incubated for only 16 h prior to addition of Alamar Blue. Plates were read after 6 h.
SMILES,outcome,AC50
CCCC1COC(Cn2cncn2)(c2ccc(Cl)cc2Cl)O1 (stereo not given),inactive,
CC1=C(C(=O)Nc2ccccc2)SCCO1,inactive,
CCNc1nc(Cl)nc(NCC)n1,inactive,
C=CC1(C)OC(=O)N(c2cc(Cl)cc(Cl)c2)C1=O (stereo not given),inactive,
Oc1ccccc1-c1ccccc1,inactive,
CN(C)C(=S)SSC(=S)N(C)C,inactive,
O=C(Nc1ccccc1)Nc1ccnc(Cl)c1,,1.43 µM (active)
O=C(O)c1nc(Cl)ccc1Cl,inactive,
CC(C)Oc1cc(-n2nc(C(C)(C)C)oc2=O)c(Cl)cc1Cl,,20 µM (active)
CNC(=O)ON=CC(C)(C)SC,inactive,
COc1cnc(OC)n2nc(NS(=O)(=O)c3c(OCC(F)F)cccc3C(F)(F)F)nc12,inactive,
CCCCC(CC)COC(=O)c1ccccc1C(=O)OCC(CC)CCCC (stereo not given),inactive,
CC(C)C1(C)N=C(c2nc3ccccc3cc2C(=O)O)NC1=O (stereo not given),inactive,
COc1nc(NC(C)C)nc(NC(C)C)n1,,0.148 µM (active)
C=CCC1=C(C)[C@@H](OC(=O)[C@@H]2[C@@H](C=C(C)C)C2(C)C)CC1=O,inactive,
CNC(=S)S,inactive,
Cc1cc(Cl)ccc1OCC(=O)O,inactive,
Cc1ccc(-c2c(Cl)nc(C#N)n2S(=O)(=O)N(C)C)cc1,inactive,
CCCN(CCC)c1c([N+](=O)[O-])cc(S(N)(=O)=O)cc1[N+](=O)[O-],inactive,
O=C(O)COc1nc(Cl)c(Cl)cc1Cl,inactive,

SMILES,outcome,AC50
C=CCC1=C(C)C(OC(=O)C2C(C=C(C)C)C2(C)C)CC1=O (stereo not given),inactive,
CCOP(=S)(OCC)SCn1c(=O)oc2cc(Cl)ccc21,inactive,
C#CCOS(=O)OC1CCCCC1Oc1ccc(C(C)(C)C)cc1 (stereo not given),inactive,
CCOC(=O)CC(SP(=S)(OC)OC)C(=O)OCC (stereo not given),inactive,
Fc1ccc(Oc2ccnc3cc(Cl)cc(Cl)c23)cc1,inactive,
CC(C)(C)c1ccc(CSc2cnn(C(C)(C)C)c(=O)c2Cl)cc1,inactive,
COc1nc(C)nc(NC(=O)NS(=O)(=O)c2ccccc2Cl)n1,inactive,
COC(=O)C(C)Oc1ccc(Oc2ccc(Cl)cc2Cl)cc1 (stereo not given),inactive,
CCc1nn(C)c(C(=O)NCc2ccc(C(C)(C)C)cc2)c1Cl,inactive,
N#Cc1nn(-c2c(Cl)cc(C(F)(F)F)cc2Cl)c(N)c1S(=O)C(F)(F)F (stereo not given),inactive,
N#CC(CCc1ccc(Cl)cc1)(Cn1cncn1)c1ccccc1 (stereo not given),inactive,
N#Cc1cc(Br)c(O)c(Br)c1,inactive,
COc1nc(C)nc(NC(=O)NS(=O)(=O)c2ccccc2CCC(F)(F)F)n1,inactive,
CCON=C(CC)C1=C(O)CC(c2c(C)cc(C)cc2C)CC1=O (stereo not given),inactive,
COc1ccc(C(c2ccc(OC)cc2)C(Cl)(Cl)Cl)cc1,inactive,
CC1COC(Cn2cncn2)(c2ccc(Oc3ccc(Cl)cc3)cc2Cl)O1 (stereo not given),inactive,
CCCCNC(=O)OCC#CI,inactive,
CCOC(=O)C(Cl)Cc1cc(-n2nc(C)n(C(F)F)c2=O)c(F)cc1Cl (stereo not given),inactive,
CON(C)C(=O)Nc1ccc(Cl)c(Cl)c1,inactive,
CCOc1cc(Oc2ccc(C(F)(F)F)cc2Cl)ccc1[N+](=O)[O-],,4.94 µM (active)
